Sfp PPTase inh = Sfp phosphopantetheinyl transferase inhibition; Q9F4F7; Biochemical Sfp PPTase activity, qHTS; Potency, µM, most hits filed as inhibitors; actives 3.5% (n = 310,000); AID 1490;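 note: the enzyme is Sfp with the accession as filed and its product quenches rhodamine fluorescence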
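Reaction rates are the 30-min fluorescence difference (ex 525, em 598 nm) in wells containing 15 nM Sfp, 5 uM rhodamine-CoA and 12.5 uM BHQ-2-YbbR at pH 7.6 with 10 mM MgCl2.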
G9a block = inhibitors of human histone lysine methyltransferase G9a. actives 8.8% (n = 350,000). Potency, µM (highest dose often 102 µM), most hits filed as inhibitors. G9a H3K9 monomethylation, AlphaScreen, 2 h. AID 504332. Q96KQ7; note: nearly all actives have a fitted effect of over 75% in size
Target sequence (Q96KQ7 913-1193 limits assumed): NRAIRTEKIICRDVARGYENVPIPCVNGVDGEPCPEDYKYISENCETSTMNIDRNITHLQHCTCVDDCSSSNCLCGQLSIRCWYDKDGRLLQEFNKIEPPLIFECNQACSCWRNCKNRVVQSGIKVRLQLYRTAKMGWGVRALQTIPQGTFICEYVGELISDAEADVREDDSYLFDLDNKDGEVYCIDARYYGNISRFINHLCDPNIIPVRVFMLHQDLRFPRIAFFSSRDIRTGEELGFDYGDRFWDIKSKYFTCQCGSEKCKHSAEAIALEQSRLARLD
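Methyltransferase reactions run at room temperature for 2 h (20 nM enzyme, 500 nM biotin-H3K9 peptide, 20 uM SAM) after a 15 min compound preincubation; product detected by AlphaScreen beads and anti-H3K9me1 antibody.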
JMJD2A Tudor = JMJD2A Tudor domain (human) inhibition; Potency, µM (highest dose often 114 µM), most hits filed as inhibitors; actives 4.4% (n = 390,000); AlphaScreen JMJD2A-Tudor / H3K4me3 peptide binding; note: nearly all actives have a fitted effect of over 50% in size
BAZ2B block = blocks human BAZ2B; AlphaScreen BAZ2B-H3K14Ac peptide displacement; actives 4.4% (n = 360,000); Potency, µM (titrated, usually from 114 µM), usual class: inhibitors; Q9UIF8; note: nearly all actives have a fitted effect of over 60% in size
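AlphaScreen luminescence quantifies BAZ2B engagement of H3K14Ac peptide; the protein and biotinylated peptide are both at 50 nM final, buffer PBS pH 7.4 with 0.01% Tween-20, all steps at room temperature.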
HP1b binding inh = HP1-beta chromodomain-methylated histone interaction inhibition; AlphaScreen HP1-beta / biotin-H3K9me3 peptide binding; actives 0.56% (n = 390,000); Potency, µM (titrated, usually from 114 µM), hits mostly inhibitors; note: nearly all actives have a fitted effect of over 70% in size
Target sequence (P83916 whole entry, looked up): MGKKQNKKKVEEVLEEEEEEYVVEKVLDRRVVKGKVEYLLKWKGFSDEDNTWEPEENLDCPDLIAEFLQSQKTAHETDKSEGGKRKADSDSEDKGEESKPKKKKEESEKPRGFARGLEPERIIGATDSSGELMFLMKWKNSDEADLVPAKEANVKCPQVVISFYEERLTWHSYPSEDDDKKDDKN
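AlphaScreen: HP1-beta (50 nM) preformed 30 min with biotin-H3(1-18)K9me3 peptide (50 nM) in PBS pH 7.4, 0.01% Tween-20. Compound added for 30 min at RT, then streptavidin donor/nickel chelate acceptor beads (10 ug/mL) for 30 min.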
Numbers stand for hits; [ ] = remark or other dose. Shown are actives, neighbours in structure and some others; about 12% of the full set was active somewhere. Calls come from the whole dose curve; as a rule, active = well fitted curve in the direction sought with a large enough effect; inconclusive = small, poorly fitted or top-dose-only effect, or another doubt; inactive = no such curve, though single readings can be large; an effect the other way counts as inactive or inconclusive.

`COc1cccc(N2CCN(c3ccc4nnc(CCC(=O)Nc5ccc(F)cc5F)n4n3)CC2)c1` gave Sfp PPTase inh inactive, G9a block inactive, JMJD2A Tudor inconclusive, BAZ2B block inactive and HP1b binding inh inactive.
Screening O=C(O)CCCN1C(=O)C2C3CC(C2C1=O)C1C(c2ccccc2)c2sc(=O)[nH]c2SC31 (stereo not drawn) returned Sfp PPTase inh inconclusive, G9a block inconclusive, JMJD2A Tudor inactive and HP1b binding inh inactive.
For N#Cc1c(/N=C/c2ccc(Br)s2)sc2c1CCC2 the results were Sfp PPTase inh inactive, G9a block inconclusive, JMJD2A Tudor inactive, BAZ2B block inactive and HP1b binding inh inactive.
`Cc1ccccc1C1N(c2nccs2)C(=O)C2CCCN21` (stereo not drawn) gave Sfp PPTase inh 50µM, G9a block inconclusive, JMJD2A Tudor inactive, BAZ2B block inactive and HP1b binding inh inactive.
`N#Cc1c(C#N)c(O)c2ccccc2c1O` gave Sfp PPTase inh 13µM, G9a block 2µM, JMJD2A Tudor inactive, BAZ2B block inactive and HP1b binding inh inactive.
For O=C(CSc1nnc(-c2cccnc2)n1Cc1ccco1)c1ccccc1 the results were Sfp PPTase inh inactive, G9a block inactive[12.7 µM], JMJD2A Tudor inactive, BAZ2B block inactive and HP1b binding inh inactive.
O=S(=O)(c1ccc(SCCOc2cccc(Br)c2)nc1)N1CCCC1 was read as G9a block inactive[12.7 µM], JMJD2A Tudor inactive, BAZ2B block inactive and HP1b binding inh inactive.
Cc1ccc(Cn2c(CNC(=O)c3ccccc3Br)nc3cccnc32)cc1 was read as G9a block inactive, JMJD2A Tudor inactive, BAZ2B block inactive and HP1b binding inh inactive.
Screening CC(=O)C1=C(C)N(Cc2ccccc2)C(=O)N[C@@H]1c1cccc(C(F)(F)F)c1 returned Sfp PPTase inh inactive, G9a block 50µM, JMJD2A Tudor inactive, BAZ2B block inactive and HP1b binding inh inactive.
Screening O=C1c2ccccc2NC(c2ccc(Br)o2)N1O (stereo not drawn) returned G9a block inactive[2.33 µM], JMJD2A Tudor 79.4µM, BAZ2B block inactive and HP1b binding inh inactive.
Screening CC1(C)CC(=O)c2sc(NS(=O)(=O)c3ccc(Br)cc3)nc2C1 returned Sfp PPTase inh inactive, G9a block 50µM, JMJD2A Tudor inactive, BAZ2B block inactive and HP1b binding inh inactive.
For Cc1cc(N2C(=O)c3ccc(C(=O)Nc4ccccc4O)cc3C2=O)no1 the results were Sfp PPTase inh inactive, G9a block inactive, JMJD2A Tudor inactive, BAZ2B block inactive and HP1b binding inh inactive.
For O=C(CSCCO)Nc1cccc2ccccc12 the results were Sfp PPTase inh inactive, G9a block 50.1µM, JMJD2A Tudor inactive, BAZ2B block inactive and HP1b binding inh inactive.
`CCOC(=O)C1CCN(Cc2ccccc2C(F)(F)F)CC1` gave Sfp PPTase inh inactive, G9a block 16µM, JMJD2A Tudor 2.8µM, BAZ2B block 79µM and HP1b binding inh inconclusive.
Screening CSc1ccc(Cl)c(C(=O)NCc2ccco2)c1 returned Sfp PPTase inh inactive, G9a block inconclusive, JMJD2A Tudor inactive, BAZ2B block inactive and HP1b binding inh inactive.
COCCCNC(=O)c1ccc([N+](=O)[O-])c(Cl)c1 was read as Sfp PPTase inh inactive, G9a block inactive, JMJD2A Tudor inactive, BAZ2B block inactive and HP1b binding inh inactive.
`COC(=O)c1ccc(C(=S)N2CCOCC2)cc1` gave Sfp PPTase inh 22µM, G9a block inconclusive, JMJD2A Tudor inactive, BAZ2B block inactive and HP1b binding inh inconclusive.
COc1ccc(N2CCN(C(=O)Nc3cccc(C(F)(F)F)c3)CC2)cc1 was read as Sfp PPTase inh inactive, G9a block 13µM, JMJD2A Tudor inconclusive, BAZ2B block inconclusive and HP1b binding inh inactive.
Cc1ccc(NC(=O)/C(=C/c2ccco2)c2ccccc2)c(C)c1 was read as Sfp PPTase inh inactive, G9a block 50µM, JMJD2A Tudor inactive, BAZ2B block inconclusive and HP1b binding inh inactive.
`CCNC(=O)NC(=O)CSc1ccc(S(=O)(=O)N2CCOCC2)cn1` gave JMJD2A Tudor inactive and HP1b binding inh inactive.

High-throughput results (PubChem)
